From PubChem BioAssay (NCI)
Compounds without any hit were thinned out: in the full panel of roughly 83,000, 20% have a hit.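 The endpoint reported here, percent growth, reads 100 for growth as untreated, 0 for no net growth and -100 for all cells dead.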 A number with no mark means an inactive call. Active and inactive are the calls of the source. Rule for the calls: active = growth percent below 10; inactive = the rest.

These compounds were tested on MDA-MB-468 breast (assay: NCI-60 one-dose screen, 48 h (100 = growth as untreated, 0 = no growth, -100 = all killed)). Details: 10 µM unless noted.

| SMILES | growth |
| --- | --- |
| O=C(Nc1cccc([N+](=O)[O-])c1)c1cc2ccccc2cc1O | -42.8% (active) |
| C=C[C@]1(C)C=C2C(=O)[C@@]3(O)OC(=O)[C@@]4(CCCC(C)(C)[C@H]34)[C@@]2(O)CC1 | -84.4% (active) |
| COc1cc(NC(=O)Nc2cnc(Nc3ccc(N4CCOCC4)cc3)nc2Oc2cccc(OC)c2)cc(OC)c1 | 29.9% |
| Cc1ccc(C(=O)NN2C(=O)/C(=C/C=C/c3ccco3)SC2=S)cc1 | 71% |
